Measured values as given in the supplement of paper PMC8728848.
This excerpt belongs to a sample that is enriched for the strongest signals.

Assays:
Assay in all cases: glycan array binding signal (z-score within array); higher = stronger binding
Conditions in all cases: glycan notation: IUPAC condensed, linker removed
[1] = target: Fuc(a1-2)Gal(b1-3)GalNAc(b1-3)Gal
Method in brief: (§1)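 Glycan array data came from 3228 arrays in the Consortium for Functional Glycomics database, and only arrays with an available protein sequence were kept. Glycan names were put into IUPAC-condensed notation, and columns mapping to the same glycan were averaged. The binding signal is a within-array Z-score, averaged across arrays of one protein sequence run at different concentrations or buffers and across linkers. A negative Z-score can be read as non-binding.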

Fuc(a1-2)Gal(b1-4)Glc = target: Fuc(a1-2)Gal(b1-4)Glc
Method in brief: as §1

[2] = target: Fuc(a1-2)Gal(b1-4)GlcNAc(b1-2)Man(a1-3)[Fuc(a1-2)Gal(b1-4)GlcNAc(b1-2)Man(a1-6)]Man(b1-4)GlcNAc(b1-4)[Fuc(a1-6)]GlcNAc
Method in brief: as §1

[3] = target: Fuc(a1-2)[Gal(a1-3)]Gal(b1-3)GalNAc(b1-3)Gal(a1-4)Gal(b1-4)Glc
Method in brief: as §1

[4] = target: Fuc(a1-2)[Gal(a1-3)]Gal(b1-3)GlcNAc
Method in brief: as §1

[5] = target: Fuc(a1-2)[Gal(a1-3)]Gal(b1-4)GlcNAc(b1-2)Man(a1-3)[Fuc(a1-2)[Gal(a1-3)]Gal(b1-4)GlcNAc(b1-2)Man(a1-6)]Man(b1-4)GlcNAc(b1-4)GlcNAc
Method in brief: as §1

[6] = target: Fuc(a1-2)[Gal(a1-3)]Gal(b1-4)GlcNAc(b1-6)GalNAc
Method in brief: as §1

Gal(a1-3)Gal(b1-3)GlcNAc = target: Gal(a1-3)Gal(b1-3)GlcNAc
Method in brief: as §1

[7] = target: Gal(a1-3)Gal(b1-3)GlcNAc(b1-6)GalNAc
Method in brief: as §1

[8] = target: Gal(a1-3)Gal(b1-4)GlcNAc(b1-3)GalNAc
Method in brief: as §1

Gal(a1-4)GlcNAc = target: Gal(a1-4)GlcNAc
Method in brief: as §1

Gal(b1-3)Gal = target: Gal(b1-3)Gal
Method in brief: as §1

Gal(b1-3)Gal(b1-4)GlcNAc = target: Gal(b1-3)Gal(b1-4)GlcNAc
Method in brief: as §1

[9] = target: Gal(b1-3)GlcNAc(a1-6)Gal(b1-4)GlcNAc
Method in brief: as §1

Gal(b1-3)GlcNAc(b1-2)Man = target: Gal(b1-3)GlcNAc(b1-2)Man
Method in brief: as §1

[10] = target: Gal(b1-3)GlcNAc(b1-3)Gal(b1-3)GlcNAc
Method in brief: as §1

[11] = target: Gal(b1-3)GlcNAc(b1-6)GalNAc
Method in brief: as §1

[12] = target: Gal(b1-3)[Fuc(a1-4)]GlcNAc(b1-3)Gal(b1-3)[Fuc(a1-4)]GlcNAc
Method in brief: as §1

Gal(b1-4)Glc6S = target: Gal(b1-4)Glc6S
Method in brief: as §1

[13] = target: Gal(b1-4)GlcNAc(a1-6)Gal(b1-4)GlcNAc
Method in brief: as §1

Gal(b1-4)GlcNAc(b1-2)Man = target: Gal(b1-4)GlcNAc(b1-2)Man
Method in brief: as §1

[14] = target: Gal(b1-4)GlcNAc(b1-3)Gal(b1-3)GlcNAc
Method in brief: as §1

[15] = target: Gal(b1-4)GlcNAc(b1-3)Gal(b1-4)GlcNAc(b1-3)Gal(b1-4)GlcNAc(b1-2)Man(a1-3)[Gal(b1-4)GlcNAc(b1-3)Gal(b1-4)GlcNAc(b1-3)Gal(b1-4)GlcNAc(b1-2)Man(a1-6)]Man(b1-4)GlcNAc(b1-4)GlcNAc
Method in brief: as §1

[16] = target: Gal(b1-4)GlcNAc(b1-6)GalNAc
Method in brief: as §1

Gal3S(b1-3)GalNAc = target: Gal3S(b1-3)GalNAc
Method in brief: as §1

Gal3S(b1-4)Glc = target: Gal3S(b1-4)Glc
Method in brief: as §1

[17] = target: Gal3S(b1-4)[Fuc(a1-3)]GlcNAc
Method in brief: as §1

[18] = target: Gal3S(b1-4)[Fuc(a1-3)]GlcNAc6S
Method in brief: as §1

Gal4S(b1-4)GlcNAc = target: Gal4S(b1-4)GlcNAc
Method in brief: as §1

Gal6S(b1-4)GlcNAc = target: Gal6S(b1-4)GlcNAc
Method in brief: as §1

GalNAc(b1-3)Gal = target: GalNAc(b1-3)Gal
Method in brief: as §1

Glc(a1-4)Glc = target: Glc(a1-4)Glc
Method in brief: as §1

[19] = target: GlcNAc(a1-4)Gal(b1-4)GalNAc
Method in brief: as §1

[20] = target: GlcNAc(a1-4)Gal(b1-4)GlcNAc(b1-3)Gal(b1-4)[Fuc(a1-3)]GlcNAc(b1-3)Gal(b1-4)[Fuc(a1-3)]GlcNAc
Method in brief: as §1

[21] = target: GlcNAc(b1-2)Man(a1-3)[GlcNAc(b1-2)Man(a1-6)]Man(b1-4)GlcNAc(b1-4)GlcNAc
Method in brief: as §1

[22] = target: GlcNAc(b1-3)Gal(b1-4)GlcNAc(b1-3)Gal(b1-4)GlcNAc(b1-2)Man(a1-3)[GlcNAc(b1-3)Gal(b1-4)GlcNAc(b1-3)Gal(b1-4)GlcNAc(b1-2)Man(a1-6)]Man(b1-4)GlcNAc(b1-4)[Fuc(a1-6)]GlcNAc
Method in brief: as §1

[23] = target: GlcNAc(b1-3)Gal(b1-4)GlcNAc(b1-6)[GlcNAc(b1-3)Gal(b1-3)]GalNAc
Method in brief: as §1

GlcNAc(b1-3)GalNAc = target: GlcNAc(b1-3)GalNAc
Method in brief: as §1

[24] = target: Man(a1-2)Man(a1-2)Man(a1-3)Man
Method in brief: as §1

[25] = target: Man(a1-2)Man(a1-6)[Man(a1-3)]Man(a1-6)[Man(a1-2)Man(a1-2)Man(a1-3)]Man
Method in brief: as §1

[26] = target: Man(a1-3)[Man(a1-6)]Man(b1-4)GlcNAc(b1-4)[Fuc(a1-6)]GlcNAc
Method in brief: as §1

Man(a1-6)Man = target: Man(a1-6)Man
Method in brief: as §1

[27] = target: Neu5Ac(a2-3)Gal(b1-3)GlcNAc6S
Method in brief: as §1

[28] = target: Neu5Ac(a2-3)Gal(b1-3)[Neu5Ac(a2-6)]GalNAc
Method in brief: as §1

Neu5Ac(a2-3)Gal(b1-4)Glc = target: Neu5Ac(a2-3)Gal(b1-4)Glc
Method in brief: as §1

[29] = target: Neu5Ac(a2-3)Gal(b1-4)GlcNAc(b1-2)Man
Method in brief: as §1

[30] = target: Neu5Ac(a2-3)Gal(b1-4)GlcNAc(b1-2)[Neu5Ac(a2-3)Gal(b1-4)GlcNAc(b1-4)]Man(a1-3)[GlcNAc(b1-4)][Neu5Ac(a2-3)Gal(b1-4)GlcNAc(b1-2)[Neu5Ac(a2-3)Gal(b1-4)GlcNAc(b1-6)]Man(a1-6)]Man(b1-4)GlcNAc(b1-4)GlcNAc
Method in brief: as §1

[31] = target: Neu5Ac(a2-3)Gal(b1-4)GlcNAc(b1-3)Gal(b1-4)GlcNAc
Method in brief: as §1

[32] = target: Neu5Ac(a2-3)Gal(b1-4)GlcNAc(b1-3)Gal(b1-4)GlcNAc(b1-6)[Gal(b1-3)]GalNAc
Method in brief: as §1

[33] = target: Neu5Ac(a2-3)Gal(b1-4)GlcNAc(b1-6)[Gal(b1-3)]GalNAc
Method in brief: as §1

[34] = target: Neu5Ac(a2-3)Gal(b1-4)[Fuc(a1-3)]GlcNAc(b1-3)Gal(b1-4)[Fuc(a1-3)]GlcNAc(b1-3)Gal(b1-4)[Fuc(a1-3)]GlcNAc
Method in brief: as §1

Neu5Ac(a2-6)Gal(b1-4)Glc = target: Neu5Ac(a2-6)Gal(b1-4)Glc
Method in brief: as §1

[35] = target: Neu5Ac9Ac(a2-3)Gal(b1-3)GlcNAc
Method in brief: as §1

[36] = target: Neu5Gc(a2-3)Gal(b1-4)GlcNAc(b1-3)Gal(b1-4)GlcNAc(b1-2)Man(a1-3)[Neu5Gc(a2-3)Gal(b1-4)GlcNAc(b1-3)Gal(b1-4)GlcNAc(b1-2)Man(a1-6)]Man(b1-4)GlcNAc(b1-4)GlcNAc
Method in brief: as §1

B1: Cohesin-hMARCO (Homo sapiens) (protein)
chain: LDDLDAVRIKVDTVNAKPGDTVRIPVRFSGIPSKGIANCDFVYSYDPNVLEIIEIEPGDIIVDPNPDKSFDTAVYPDRKIIVFLFAEDSGTGAYAITKDGVFATIVAKVKEGAPNGLSVIKFVEVGGFANNDLVEQKTQFFDGGANVGDTTEPATPTTPVTTPTTTDDLDAASVRIVGSSNRGRAEVYYSGTWGTICDDEWQNSDAIVFCRMLGYSKGRALYKVGAGTGQIWLDNVQCRGTESTLWSCTKNSWGHHDCSHEEDAGVECSVHHHHHH
- glycan array binding signal (z-score) [1]: 3.9
- glycan array binding signal (z-score) (Fuc(a1-2)Gal(b1-4)Glc): 0.78
- glycan array binding signal (z-score) [2]: -0.156
- glycan array binding signal (z-score) [3]: -0.528
- glycan array binding signal (z-score) [4]: 2.72
- glycan array binding signal (z-score) [5]: -0.358
- glycan array binding signal (z-score) [6]: -0.528
- glycan array binding signal (z-score) (Gal(a1-3)Gal(b1-3)GlcNAc): 11.2
- glycan array binding signal (z-score) [7]: 2.88
- glycan array binding signal (z-score) [8]: -0.296
- glycan array binding signal (z-score) (Gal(a1-4)GlcNAc): -0.083
- glycan array binding signal (z-score) (Gal(b1-3)Gal): -0.397
- glycan array binding signal (z-score) (Gal(b1-3)Gal(b1-4)GlcNAc): -0.262
- glycan array binding signal (z-score) [9]: -0.309
- glycan array binding signal (z-score) (Gal(b1-3)GlcNAc(b1-2)Man): -0.288
- glycan array binding signal (z-score) [10]: -0.434
- glycan array binding signal (z-score) [11]: 1.7
- glycan array binding signal (z-score) [12]: 5.33
- glycan array binding signal (z-score) (Gal(b1-4)Glc6S): -0.057
- glycan array binding signal (z-score) [13]: 0.044
- glycan array binding signal (z-score) (Gal(b1-4)GlcNAc(b1-2)Man): -0.48
- glycan array binding signal (z-score) [14]: -0.462
- glycan array binding signal (z-score) [15]: 0.365
- glycan array binding signal (z-score) [16]: 1.21
- glycan array binding signal (z-score) (Gal3S(b1-3)GalNAc): 0.13
- glycan array binding signal (z-score) (Gal3S(b1-4)Glc): 3.03
- glycan array binding signal (z-score) [17]: -0.386
- glycan array binding signal (z-score) [18]: 3.73
- glycan array binding signal (z-score) (Gal4S(b1-4)GlcNAc): -0.154
- glycan array binding signal (z-score) (Gal6S(b1-4)GlcNAc): -0.215
- glycan array binding signal (z-score) (GalNAc(b1-3)Gal): 3.14
- glycan array binding signal (z-score) (Glc(a1-4)Glc): -0.037
- glycan array binding signal (z-score) [19]: -0.39
- glycan array binding signal (z-score) [20]: -0.104
- glycan array binding signal (z-score) [21]: -0.381
- glycan array binding signal (z-score) [22]: -0.453
- glycan array binding signal (z-score) [23]: -0.586
- glycan array binding signal (z-score) (GlcNAc(b1-3)GalNAc): -0.3
- glycan array binding signal (z-score) [24]: 3.08
- glycan array binding signal (z-score) [25]: -0.013
- glycan array binding signal (z-score) [26]: -0.571
- glycan array binding signal (z-score) (Man(a1-6)Man): 3.28
- glycan array binding signal (z-score) [27]: 0.039
- glycan array binding signal (z-score) [28]: -0.255
- glycan array binding signal (z-score) (Neu5Ac(a2-3)Gal(b1-4)Glc): -0.436
- glycan array binding signal (z-score) [29]: 0.296
- glycan array binding signal (z-score) [30]: -0.288
- glycan array binding signal (z-score) [31]: -0.514
- glycan array binding signal (z-score) [32]: -0.369
- glycan array binding signal (z-score) [33]: -0.481
- glycan array binding signal (z-score) [34]: -0.404
- glycan array binding signal (z-score) (Neu5Ac(a2-6)Gal(b1-4)Glc): -0.411
- glycan array binding signal (z-score) [35]: 4.33
- glycan array binding signal (z-score) [36]: 0.016
